# Laboratory results taken from PubChem BioAssay (NCI).
# About 83,000 compounds went through this panel and 20% of them were active in at least one assay; those are over-represented in the sample as a whole.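 How to read the values: 0–100, growth inhibition (40 = 60% inhibited); 0, no net growth; -100 to 0, cell death (-40 = 40% of starting cells died; -100 = all dead).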 Active and inactive are the calls of the source. How the source made its calls: active means growth percent below 10; inactive means the rest.
# Tested on: NCI-H226 lung
# Experiment: NCI-60 one-dose screen, 48 h (100 = growth as untreated, 0 = no growth, -100 = all killed)
# Details: 10 µM unless noted
row,SMILES,growth
1,O=C1c2cccc3cccc(c23)C(=O)N1N1C(=O)c2cccc3c(N4CCOCC4)ccc(c23)C1=O,95.4% (inactive)
2,CCO/C=N/C1=C(C#N)C(c2ccc(OC)cc2)c2sc3c(F)cccc3c2O1 (stereo not given),63% (inactive)
3,Cc1ccc(CNc2ccc(Cl)cc2NCc2ccc(C)c(O)c2)cc1O,85.7% (inactive)
4,O=C(c1ccc(-c2nc(CSc3nc4ccccc4s3)no2)cc1)N1CCSCC1,68.4% (inactive)
5,C/C(=C(/c1ccc(Cl)cc1)c1ccc(OCCN2CCCC2)cc1)c1ccc(Cl)cc1,107% (inactive)
6,CC[C@]12C=CCN3CC[C@@]4(c5cc(NC(=O)CCC(=O)OCc6cn(Cc7ccc(F)cc7)nn6)c(OC)cc5N(C)[C@H]4[C@@](O)(C(=O)OC)[C@@H]1OC(C)=O)[C@@H]32,95.2% (inactive)
7,C=C(C)[C@@H]1CC[C@]2(C(=O)O)CC[C@]3(C)[C@H](CC[C@@H]4[C@@]5(C)C[C@@H](Cc6cn(CCO[C@@H]7O[C@H](COC(C)=O)[C@H](OC(C)=O)[C@H](OC(C)=O)[C@H]7OC(C)=O)nn6)[C@H](O)C(C)(C)[C@@H]5CC[C@]43C)[C@@H]12,81.9% (inactive)
8,C=CCn1c(SCC(=O)Nc2ccc(C(=O)/C=C/c3ccc(Cl)cc3)cc2)nnc1-c1cc(-c2ccc(S(N)(=O)=O)cc2)nc2ccccc12,89.6% (inactive)
9,CCOC(=O)C1=NN(c2ccccc2)C(=O)/C1=C\N1C(=O)CC(=O)NC1=S,92.5% (inactive)
10,CC12CCC3c4ccccc4CCC3(CO1)C2 (stereo not given),95.8% (inactive)
11,O=C1CC(N2C(=O)/C(=C/C(Cl)=C\c3ccc([N+](=O)[O-])cc3)SC2=S)C(=O)N1c1ccc(Cl)cc1 (stereo not given),95.5% (inactive)
12,CC1(C)c2[nH]c3ccccc3c2C[C@]2(C)[C@H]3CC=C4[C@@H]5C[C@@](C)(C(N)=O)CC[C@]5(C)CC[C@@]4(C)[C@]3(C)CC[C@@H]12,60.4% (inactive)
13,CCCCCOc1ccc(C(=O)/C(Br)=C/C(=O)O)cc1,106% (inactive)
14,CC(C)N1CCN(Cc2ccc3c(NNC(=O)c4ccccc4)nc4cc(F)ccc4n23)CC1,14.5% (inactive)
15,N#Cc1cccc(NC(=O)c2oc3ccccc3c2-c2cnn(-c3ccccc3)c2)c1,72.5% [50 µM] (inactive)
16,Cc1cccc(N2CCN(CC(O)COc3ccc(Cl)cc3)CC2)c1 (stereo not given),105% (inactive)
17,CCOC(=O)c1c(C)nc2c(c1N)CC(=O)N2Cc1cc(F)cc(Cl)c1,89.1% (inactive)
18,C[C@@H]1CCC[C@H]1CC(N)C(=O)O (stereo not given in full),101% (inactive)
19,O=CC1(C2(C=O)c3ccccc3-c3ccccc32)c2ccccc2-c2ccccc21,-47.2% (active)
20,O=C1Nc2ccc(I)cc2C1=O,92.8% (inactive)

row,SMILES,growth
1,CN1CCN(c2ccc(NC(=O)c3nc4ccc5[nH]ncc5c4c4c3CCCC4)cc2C(F)(F)F)CC1,80% (inactive)
2,CN(C)C1CCN(Cc2ccc(NC(=O)c3cncc(C#Cc4cnc(N)c5ncccc45)c3)cc2C(F)(F)F)CC1,90% (inactive)
3,COc1ccc(C/C(C)=C(/c2ccc(OCCN3CCCCC3)cc2)c2ccc(OC(=O)NCc3ccccc3)cc2)cc1,-70% (active)
4,COc1ccccc1NC(=O)Cn1cc(CN2CCN(c3ccnc4cc(Cl)ccc34)CC2)nn1,84.7% (inactive)
5,N=C(N)c1ccc(-c2ccc(-c3ccc(F)cc3)o2)o1,69.7% (inactive)
6,CN1C(=O)/C(=C/c2ccc(C(=O)Nc3ncc(Cc4ccc(Cl)cc4)s3)cc2)SC1=S,71.5% (inactive)
7,CCCCCC(=O)OCC(=O)O[C@@H]1C[C@]2(C(C)C)O[C@@]1(C)[C@@H]1CC[C@@H](C)[C@H]1[C@@H]2OC(=O)/C=C/c1ccccc1,86% (inactive)
8,CC(=O)N(N=Nc1ccccc1)c1cccc2ccccc12,92.5% (inactive)
9,COc1ccc(/C=C2\C(=O)N=C3N2NC(c2cc(Br)ccc2O)C=C(C)N3c2ccccc2)cc1 (stereo not given),85.1% (inactive)
10,CC(C)(C)[Si](C)(C)O[C@H]1C(=O)C=CN2CC=C[C@@H]12,94.4% [100 µM] (inactive)
11,C=C1C(=O)O[C@H]2[C@H]1CC/C(COC(=O)CSCCSCC(=O)OC/C1=C/CC[C@@]3(C)O[C@H]3[C@H]3OC(=O)C(=C)[C@@H]3CC1)=C\CC[C@@]1(C)O[C@@H]21,8.95% (active)
12,Brc1ccc2[nH]cc(-c3nonc3-c3c[nH]c4ccccc34)c2c1,66.7% (inactive)
13,COc1cccc(NC(=O)Cn2cc(CN3CCN(c4ccnc5cc(Cl)ccc45)CC3)nn2)c1,81.6% (inactive)
14,CCOc1ccc(NC(=O)CSc2oc(-c3ccccc3)nc2S(=O)(=O)c2ccc(F)cc2)cc1,80.2% (inactive)
15,O=C1Nc2ccc(Br)cc2/C1=N/c1n[nH]c(=S)s1,99.4% (inactive)
16,COc1ccc(C(=O)C2C(c3ccc(OC)cc3)CN(C)C23C(=O)Nc2ccccc23)cc1 (stereo not given),88% (inactive)
17,Cc1noc(C)c1C(=O)OCc1coc2ccccc2c1=O,84.9% (inactive)
18,C[C@]12CC[C@@H]3c4ccc(O)c([N+](=O)[O-])c4CC[C@H]3[C@@H]1CCC2=O,95.7% (inactive)
19,COc1cccc([C@H]2c3[nH]c4ccccc4c3C[C@H]3C(=O)N(CCCCCCC(=O)NO)CC(=O)N23)c1,88.7% (inactive)
20,CO/N=C(/C)c1ccc(NC(=O)CSc2nnc(-c3ccncc3)n2-c2ccccc2)cc1,24.2% (inactive)
